Sampled rows, rich in hits. Any-hit rate of the full collection: about 2.3%.
Nrf2 inh: Nrf2 qHTS screen for inhibitors | A549 ARE-Fluc reporter, luciferase luminescence, 18-24 h | Potency, µM (titrated, usually from 46 µM), most hits filed as inhibitors | actives 2.1% (n = 360,000) | AID 504444, 2011; also: nearly all actives have a fitted effect of over 60% in size
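Nrf2 function is reported as luminescence of an ARE-controlled luciferase in A549 cells. Compounds were tested at several concentrations, and a CellTiter-Fluor read on the same wells flagged cytotoxicity.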
A549 tox-1: Nrf2 qHTS screen for inhibitors: counterscreen for cytotoxicity; A549 ARE-Fluc cells, CellTiter-Fluor viability, 18-24 h; Potency, µM (titrated, usually from 46 µM), hits mostly inhibitors; actives 0.16% (n = 390,000)
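A549 ARE-Fluc cells in 5% FBS OPTI-MEM, 5000 cells/well, rested 2 h then exposed to compounds in concentration-response for 18-24 h at 37 °C. Viability by CellTiter-Fluor fluorescence (Ex 405/Em 525) after 30 min; luciferase luminescence (BugLite, 15 min, RT) read afterwards.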
Mito fusion yeast: qHTS Assay for Small Molecule Inhibitors of Mitochondrial Division or Activators of Mitochondrial Fusion; actives 0.23% (n = 320,000); S. cerevisiae fusion-defective mutant growth rescue, CellTiterGlo 48 h; AID 485298, 2010; Potency, µM (titrated, usually from 46.1 µM), hits mostly activators; also: nearly all actives have a fitted effect of over 45% in size
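Compounds are tested for their ability to restore growth of mitochondrial fusion-defective yeast strains at non-permissive 37C in YPEG medium over 48 hours. Viability is quantified by luciferase luminescence.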
GRP78 ERSR act: qHTS for Inducers of the Endoplasmic Reticulum Stress Response (ERSR) in Human Glioma: qHTS; actives 0.02% (n = 420,000); U87-MG GRP78 promoter luciferase reporter, 16 h; Potency, µM, hits mostly activators; also: series mostly up to about 76 µM; nearly all actives have a fitted effect of over 35% in size
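Stably transfected U87-MG glioma cells carrying a GRP78-based luciferase sensor; 16 h compound incubation. Luminescence end-point read 10 min after Bright-Glo addition at room temperature.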
Nrf2 activator: qHTS of Nrf2 Activators; AREc32 ARE-luciferase reporter (MCF7-derived line), luminescence, 24 h; Potency, µM (series often up to 46.1 µM), hits mostly activators; actives 0.31% (n = 410,000); also: nearly all actives have a fitted effect of over 65% in size
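Luciferase luminescence (Steady-Glo, 30 min at room temperature) served as the read-out of ARE activation in AREc32 cells treated with compounds for 24 hr at 37 deg C.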
miR-21 reporter: qHTS Assay for Modulators of miRNAs and/orActivators of miR-21. Potency, µM (highest dose often 38.3 µM), usual class: activators. 340,000 tested, under 10 active. AID 2288, 2010. HeLa miR-21 FLuc reporter, luciferase, 48 h;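 also: miR-21 action dims this reporter so a rising signal means less miR-21 action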
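HeLa cells endogenously expressing miR-21, stably carrying CMV-driven firefly luciferase with a downstream miR-21 binding site, 2000 cells/well. Titrations up to approximately 40 uM, 48 hours; luciferase luminescence read.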
FLuc counter 3: Nrf2 qHTS screen for inhibitors: Purified Fluc Biochemical Counterscreen for Hit Validation; shares compounds with Nrf2 inh; actives 4% (n = 1,400); purified firefly luciferase, luminescence inhibition; AID 720522, 2013; Potency, µM (top dose mostly 57.5 µM), hits mostly inhibitors; also: nearly all actives have a fitted effect of over 65% in size
Target sequence (P08659 whole entry, looked up): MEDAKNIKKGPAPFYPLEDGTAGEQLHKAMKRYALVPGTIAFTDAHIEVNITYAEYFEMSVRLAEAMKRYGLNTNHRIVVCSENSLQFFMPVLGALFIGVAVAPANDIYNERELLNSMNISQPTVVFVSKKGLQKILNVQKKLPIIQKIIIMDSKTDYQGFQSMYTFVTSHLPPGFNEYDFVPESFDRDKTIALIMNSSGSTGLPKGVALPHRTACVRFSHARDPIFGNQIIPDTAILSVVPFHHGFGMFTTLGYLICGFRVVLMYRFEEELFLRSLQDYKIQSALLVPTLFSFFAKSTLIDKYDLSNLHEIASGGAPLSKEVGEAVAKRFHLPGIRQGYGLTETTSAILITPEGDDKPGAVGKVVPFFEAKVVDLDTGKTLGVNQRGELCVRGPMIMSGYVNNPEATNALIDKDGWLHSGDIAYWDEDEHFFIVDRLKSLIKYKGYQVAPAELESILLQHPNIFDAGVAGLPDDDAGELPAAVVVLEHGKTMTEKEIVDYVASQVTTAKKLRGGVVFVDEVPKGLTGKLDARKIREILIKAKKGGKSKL
A549 tox-2: Nrf2 qHTS screen for inhibitors: A549 ARE-Fluc Cytotoxicity Counterscreen for Hit Validation; A549 ARE-Fluc cells, cytotoxicity counterscreen; actives 2% (n = 1,400); shares compounds with Nrf2 inh; Potency, µM (titrated, usually from 46.1 µM), most hits filed as inhibitors;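 also: cells exposed to compounds for 18 to 24 hours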
Nrf2 ARE inh: Nrf2 qHTS screen for inhibitors: Nrf2 A549 ARE-Fluc Confirmation Assay for Hit Validation. shares compounds with Nrf2 inh. A549 ARE-firefly luciferase reporter, luminescence. Potency, µM (highest dose often 46.1 µM), most hits filed as inhibitors. actives 74% (n = 1,400). AID 720524, 2013; also: nearly all actives have a fitted effect of over 65% in size
A number is an active result; ! = repeats disagree; [ ] = another dose, or the depositor's remark. Calls follow the shape of the dose curve; as a rule, active = well fitted curve in the direction sought with a large enough effect; inconclusive = small, poorly fitted or top-dose-only effect, or another doubt; inactive = no such curve, though single readings can be large; an effect the other way counts as inactive or inconclusive.

COc1ccc(CC(=O)N/N=C(\C)c2cccs2)cc1OC was read as Nrf2 inh inactive, A549 tox-1 inactive, Mito fusion yeast inactive, GRP78 ERSR act inactive, Nrf2 activator inactive and miR-21 reporter inactive.
COc1ccc(/C=N/NS(=O)(=O)c2ccc(C)cc2)cc1OC(=O)c1ccc(C)cc1 was read as Nrf2 inh 5.2µM, A549 tox-1 inactive, Mito fusion yeast inactive, GRP78 ERSR act inactive, Nrf2 activator inactive, miR-21 reporter inactive, FLuc counter 3 inactive and A549 tox-2 inactive.
For Cc1ccc(CCNc2ncnc(Cl)c2N)cc1 the results were Nrf2 inh 3.7µM, A549 tox-1 inconclusive, GRP78 ERSR act inactive, Nrf2 activator inactive, FLuc counter 3 inconclusive, A549 tox-2 inactive and Nrf2 ARE inh inconclusive.
Screening COc1ccc(OC)c(/C=C/c2cc3ccccc3c[n+]2C)c1 returned GRP78 ERSR act inactive, FLuc counter 3 inactive and A549 tox-2 inactive.
CC1(C)O[C@@H]2C[C@H]3[C@@H]4CCC5=CC(=O)CC[C@]5(C)[C@@]4(F)[C@@H](O)C[C@]3(C)[C@]2(C(=O)CCl)O1 was read as Nrf2 inh 0.012µM, A549 tox-1 inactive, Mito fusion yeast inactive, GRP78 ERSR act inactive, Nrf2 activator inactive, FLuc counter 3 inactive, A549 tox-2 inactive and Nrf2 ARE inh 0.0082µM.
Screening COc1ccc(Cl)cc1NC(=O)Cn1cc2c(n1)CCC(C)C2 (configuration not stated) returned Nrf2 inh inactive, A549 tox-1 inactive, GRP78 ERSR act inactive, Nrf2 activator inactive and miR-21 reporter inactive.
CC(=NNc1nc2ccccc2o1)c1ncccn1 was read as Nrf2 inh 3.3µM, A549 tox-1 inactive, GRP78 ERSR act inactive, Nrf2 activator inconclusive, FLuc counter 3 19µM and A549 tox-2 inconclusive.
For COc1ccc(/C=N\NC(=O)c2ccccc2F)cc1COc1ccc(F)cc1F the results were Nrf2 inh inactive, A549 tox-1 inconclusive, Mito fusion yeast inactive, GRP78 ERSR act inactive, Nrf2 activator inactive and miR-21 reporter inactive.
For CC(C)CCOc1cccc(OCC(=O)Nc2ccncc2)c1 the results were Nrf2 inh 9.2µM, A549 tox-1 inactive, Mito fusion yeast inactive, GRP78 ERSR act inactive, Nrf2 activator inactive, miR-21 reporter inactive, FLuc counter 3 inactive, A549 tox-2 inactive and Nrf2 ARE inh 3.7µM.
CC(C)c1ccccc1-n1c(SCC(=O)N2CCc3ccccc3C2)nc2ccccc2c1=O was read as Nrf2 inh 8.2µM, A549 tox-1 inactive, Mito fusion yeast inactive, GRP78 ERSR act inactive, Nrf2 activator inactive, miR-21 reporter inconclusive, FLuc counter 3 inactive, A549 tox-2 inconclusive and Nrf2 ARE inh 16µM.
`O=C(O)C1CSCN1S(=O)(=O)c1cccc2nsnc12` (configuration not stated) gave A549 tox-1 inactive, Mito fusion yeast inactive, GRP78 ERSR act inactive, Nrf2 activator inactive and miR-21 reporter inactive.
Screening NC(=O)c1ccccc1OCC(=O)N1CCC(Cc2ccccc2)CC1 returned Nrf2 inh 5.2µM, A549 tox-1 inactive, Mito fusion yeast inactive, GRP78 ERSR act inactive, Nrf2 activator inactive, FLuc counter 3 inactive, A549 tox-2 inactive and Nrf2 ARE inh 8.2µM.
For Cc1ccc(-n2nnnc2SCC(=O)N2CCc3ccccc3C2)cc1 the results were Nrf2 inh inactive, A549 tox-1 inactive, Mito fusion yeast inactive, GRP78 ERSR act inactive, Nrf2 activator inactive and miR-21 reporter inactive.
COc1ccc(CNC(=O)C2CCC(CNS(=O)(=O)c3ccc4c(c3)CCCC(=O)N4)CC2)cc1 (configuration not stated) was read as Nrf2 inh inactive, A549 tox-1 inconclusive, GRP78 ERSR act inactive, Nrf2 activator inactive and miR-21 reporter inactive.
C=CC(=O)Nc1ccc(Nc2nc(NC3CCC(N(C)C)CC3)nc3c2ncn3C(C)C)cc1 (configuration not stated) was read as Nrf2 inh 2.6µM, A549 tox-1 18µM, GRP78 ERSR act inactive, Nrf2 activator inactive, FLuc counter 3 inactive, A549 tox-2 8.2µM and Nrf2 ARE inh 2.6µM.
For O=C(/C=C\c1ccccc1)c1ccccc1O the results were GRP78 ERSR act inactive.
For CCCc1ccc(-c2ccc(/C=C/C(=O)O)cc2)nc1 the results were Nrf2 inh 0.037µM, A549 tox-1 inactive, Mito fusion yeast inconclusive, GRP78 ERSR act inactive, Nrf2 activator inactive, miR-21 reporter inconclusive, FLuc counter 3 0.27µM, A549 tox-2 inactive and Nrf2 ARE inh 0.058µM.
`O=C(Nc1nc(-c2ccc3c(c2)OCCO3)cs1)c1ccc(S(=O)(=O)N2CCCCC2)cc1` gave Nrf2 inh inconclusive, A549 tox-1 inactive, Mito fusion yeast inactive, GRP78 ERSR act inactive, Nrf2 activator inactive and miR-21 reporter inactive.
`C/C(=N\NC(=O)COc1ccccc1-c1ccccc1)c1ccccn1` gave Nrf2 inh 4.6µM, A549 tox-1 inconclusive, Mito fusion yeast inconclusive, GRP78 ERSR act inactive, Nrf2 activator inconclusive, miR-21 reporter inactive, FLuc counter 3 inactive, A549 tox-2 inactive and Nrf2 ARE inh 1.3µM.
Screening COc1ccc(Cl)cc1NC(=O)c1cc2c(=O)n3ccccc3nc2s1 returned Nrf2 inh 1.6µM, A549 tox-1 inactive, Nrf2 activator inactive, miR-21 reporter inactive, FLuc counter 3 inactive, A549 tox-2 inconclusive and Nrf2 ARE inh 23µM.
O=C(NC1(C(F)(F)F)OCCO1)c1ccc(F)cc1 was read as Nrf2 inh inactive, A549 tox-1 inactive, Mito fusion yeast inactive, GRP78 ERSR act inactive, Nrf2 activator inactive and miR-21 reporter inactive.
`O=c1oc2ccccc2cc1-c1csc(Cc2nc(-c3ccc(Br)cc3)cs2)n1` gave Nrf2 inh 2.9µM, A549 tox-1 inactive, Mito fusion yeast inactive, GRP78 ERSR act inactive, Nrf2 activator inactive, miR-21 reporter inactive, FLuc counter 3 inactive and A549 tox-2 inactive.
CCOC(=O)c1cnc2ccccc2c1NCCc1ccc(OC)c(OC)c1 was read as Nrf2 inh inconclusive, A549 tox-1 inactive, Mito fusion yeast inactive, GRP78 ERSR act inactive, Nrf2 activator inactive and miR-21 reporter inactive.

Source: PubChem BioAssay
